PubChem BioAssay (NCI)
The panel holds about 83,000 compounds, 20% with a hit somewhere; the sample as a whole holds those more often.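 Results are percent growth after 48 hours of single-concentration exposure. 100 means growth as in untreated cells, lower positive values show inhibition; negative values down to -100 show cell death.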 The source made the active and inactive calls. Rule for the calls: active = growth percent below 10; inactive = the rest.

Tests used:
Assay in all cases: NCI-60 one-dose screen, 48 h (100 = growth as untreated, 0 = no growth, -100 = all killed)
SR leukemia = details: 10 µM unless noted
RPMI-8226 leukemia = details: 10 µM unless noted
OVCAR-8 ovarian = details: 10 µM unless noted
OVCAR-5 ovarian = details: 10 µM unless noted
OVCAR-4 ovarian = details: 10 µM unless noted
SK-OV-3 ovarian = details: 10 µM unless noted
IGROV1 ovarian = details: 10 µM unless noted
OVCAR-3 ovarian = details: 10 µM unless noted
NCI/ADR-RES ovarian = details: 10 µM unless noted
HS 578T breast = details: 10 µM

Measured: growth

CC(C)=CCc1cc2c(cc1O)C1=C(C(=O)C3=C(C1=O)S(=O)(=O)CCN3)C(C=C(C)C)O2 (configuration not stated)
active: SR leukemia 2.02% | RPMI-8226 leukemia 9.78% | OVCAR-8 ovarian -5.83% | OVCAR-5 ovarian -72.4% | OVCAR-4 ovarian -98.2% | SK-OV-3 ovarian -3.23% | IGROV1 ovarian -30.6% | OVCAR-3 ovarian 0.0791%
inactive: NCI/ADR-RES ovarian 73.8%

CCc1ccc(C2=C(O)C(=O)C(c3ccc(CC)cc3)=C(O)C2=O)cc1
active: SR leukemia -18.5% | OVCAR-8 ovarian -59% | OVCAR-5 ovarian -0.569% | OVCAR-4 ovarian -0.208% | SK-OV-3 ovarian -9.04% | IGROV1 ovarian -36.3% | OVCAR-3 ovarian -47.2% | HS 578T breast -21.6% | NCI/ADR-RES ovarian -18.5%

CCCS(=O)(=O)Nc1ccc(F)c(C(=O)c2c[nH]c3ncc(-c4ccc(Cl)cc4)cc23)c1F
active: SK-OV-3 ovarian -0.481%
inactive: SR leukemia 15.3% | RPMI-8226 leukemia 29.2% | OVCAR-8 ovarian 32.1% | OVCAR-5 ovarian 49% | OVCAR-4 ovarian 49.3% | IGROV1 ovarian 22.1% | OVCAR-3 ovarian 65.4% | NCI/ADR-RES ovarian 48.9%
